Most compounds without a hit are left out; they make up all but 6.9% or so of the library.
SW480 rerep = induces DNA re-replication in SW480 colon adenocarcinoma cells | SW480 DNA re-replication, Hoechst DNA content imaging, 48 h | Potency, µM (titrated, usually from 46.1 µM), inactives show at the highest dose re-replication activation, hits mostly activators | 340,000 compounds, 1.8% hits | AID 624297; also: potency is read from the fitted curve at half-maximal effect; % of control where 0% means no effect; nearly all actives have a fitted effect of over 55% in size
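SW480 cells exposed to compounds for 48 hr at 37 C, 5% CO2, then Hoechst-stained 40 min. Nuclear DNA content imaged by fluorescence scanning (405 nm excitation, 500-530 nm emission); re-replication scored as increased high-intensity nuclei.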
MCF10A rerep = inducers of DNA re-replication in MCF 10A breast cells; Potency, µM (series often up to 46.1 µM), without a hit: at the top dose activity, positive = re-replication, usual class: activators; MCF 10A DNA re-replication, Hoechst nuclear intensity, 48 h; AID 624296; 350,000 compounds, 2.9% hits; also: potency is read from the fitted curve at half-maximal effect; % of control where 0% means no effect; nearly all actives have a fitted effect of over 50% in size
S-ASM inh = inhibitors of human secretory acid sphingomyelinase; 340,000 compounds, 0.006% hits; Potency, µM (series often up to 57.5 µM), for the others: at the highest dose activity change, negative = inhibition, actives largely listed as inhibitors; placental ASM, HMU-PC fluorogenic substrate, 60 min; P17405; AID 504937; also: potency is read from the fitted curve at half-maximal effect
Target sequence (P17405 47-631 limits assumed): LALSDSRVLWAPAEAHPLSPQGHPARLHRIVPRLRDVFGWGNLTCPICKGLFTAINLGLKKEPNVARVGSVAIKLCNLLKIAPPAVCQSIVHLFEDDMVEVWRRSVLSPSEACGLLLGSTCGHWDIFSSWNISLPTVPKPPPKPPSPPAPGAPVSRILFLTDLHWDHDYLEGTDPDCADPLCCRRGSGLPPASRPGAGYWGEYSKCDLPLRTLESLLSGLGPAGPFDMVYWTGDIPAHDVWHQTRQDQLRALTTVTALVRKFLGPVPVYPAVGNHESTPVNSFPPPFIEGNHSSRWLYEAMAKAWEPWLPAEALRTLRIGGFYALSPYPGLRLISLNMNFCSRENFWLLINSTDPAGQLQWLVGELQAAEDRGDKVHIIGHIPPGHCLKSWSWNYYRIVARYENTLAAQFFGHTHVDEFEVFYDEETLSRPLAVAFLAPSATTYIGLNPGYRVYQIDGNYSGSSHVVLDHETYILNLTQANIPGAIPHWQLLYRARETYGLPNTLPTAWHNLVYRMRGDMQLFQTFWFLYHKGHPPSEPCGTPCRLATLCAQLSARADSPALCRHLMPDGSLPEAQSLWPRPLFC
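Human placenta-derived ASM enzyme was preincubated with compound for 10 minutes at room temperature, then given fluorogenic substrate HMU-PC0 (9 uM final) for 60 minutes at 37 °C; a pH 10 stop preceded fluorescence reading at Ex 386/Em 447 nm.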
Giardia killer = Giardia lamblia killing; Giardia lamblia trophozoite viability; 340,000 compounds, 0.15% hits; activity change, % at 7.66 µM, hits read low; in the data active = activity change below about -80%; inconclusive = between about -30% and that limit;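 also: parasites exposed to compound for two days anaerobically before the ATP read; % is scaled to controls: 0 for no effect and ±100 for the full control effect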
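Luminescence from cellular ATP indicates surviving trophozoites (100 cells/well) following 48 hrs anaerobic compound treatment at 37 deg C; signal develops 15-30 min at room temperature.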
KB-V1 cytotox = kills drug-selected multidrug resistant KB-V1 cells | 400,000 compounds, 3.4% hits | Potency, µM (series often up to 46.1 µM), actives largely listed as cytotoxic | KB-V1 MDR cells viability, CellTiter-Glo, 72 h; also: potency is read from the fitted curve at half-maximal effect; % is scaled to controls: 0 for no effect and ±100 for the full control effect; nearly all actives have a fitted effect of over 60% in size
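Readout: CellTiter-Glo luminescence, 10 min after addition. Cells: KB-V1 MDR subline, 72 h at 37 degrees C with compound. Analysis: corrected, normalized data fitted to concentration-effect curves.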
KB-3-1 tox = kills parental KB-3-1 adenocarcinoma cells; 400,000 compounds, 1.4% hits; Potency, µM (top dose mostly 46.1 µM), usual class: cytotoxic; KB-3-1 viability, CellTiter-Glo ATP luminescence, 72 h; also: potency is read from the fitted curve at half-maximal effect; % is scaled to controls: 0 for no effect and ±100 for the full control effect; nearly all actives have a fitted effect of over 60% in size
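Luminescent ATP read-out (CellTiter-Glo) measures survival of drug-naive KB-3-1 cells after 72 h compound exposure at 37 °C. Titration series was screened from lowest to highest concentration, with DMSO vehicle plates as background controls.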
* marks the source's active call; other numbers are inactive results; i = inactive; u = inconclusive; x = no result given; [ ] = dose if it differs, or a comment. Unless noted, calls follow the shape of the dose curve; as a rule, active = well fitted curve in the direction sought with a large enough effect; inconclusive = small, poorly fitted or top-dose-only effect, or another doubt; inactive = no such curve, though single readings can be large; an effect the other way counts as inactive or inconclusive.

SMILES | SW480 rerep | MCF10A rerep | S-ASM inh | Giardia killer | KB-V1 cytotox | KB-3-1 tox
COc1cc(-c2noc(C)c2/C=C/c2ccc(C(=O)O)cc2)cc(OC)c1OC | u | u | 1% | -15 | i | u
COc1cc(C(=O)Nc2nc3ccc(S(C)(=O)=O)cc3s2)cc(OC)c1C | 18µM* | 3% | 11% | u | i | i
CCOCCCNC(=O)c1c(NC(=O)c2nc(SCC)ncc2Cl)sc2c1CCCC2 | x | x | x | x | i | i
CCCSc1nnc2n(-c3cccc(C)c3)c(=O)c3c4c(sc3n12)CCCC4 | x | x | x | x | 23µM* | u
CCN(c1cccc(C(F)(F)F)c1)S(=O)(=O)c1ccc2c(c1)CCN2C(=O)C1CC1 | -1% | 27% | -6% | 1 | u | 11µM*
COc1ccc2oc3cc(C)[n+]([O-])c(-c4ccc(Br)cc4)c3c2c1 | -6% | u | -3% | 2 | 2.9µM* | u
COc1ccc(-c2oc3ccc(N4CCOCC4)cc3c2C#CCO)cc1 | u | 18µM* | 68% | -14 | u | u
CNC(=O)COc1ccccc1C(=O)Nc1ccccc1 | x | x | x | x | i | u
CCN(CC)S(=O)(=O)c1cccc(NC(=O)c2cncc(Br)c2)c1 | 18% | -1% | -1% | 10 | i | i
CCOC(=O)c1cnc2c(ccc3ccccc32)c1Nc1ccc(N(C)C)cc1 | x | x | x | x | i | i
O=C(O)CCC(=O)N1CCN(c2nc(-c3ccccc3)c3ccccc3n2)CC1 | -5% | 21µM* | 200% | 20 | i | i
CN(C)c1ccc(CNC(=O)C2CCN(C(=O)c3ccc(-n4ccc5ccccc54)s3)CC2)cc1 | x | x | x | x | i | i
CC(=O)NC(Cc1ccc(F)cc1)C(=O)NC1CCN(C(=O)Nc2ccc(F)cc2)CC1 (configuration not stated) | -6% | 3% | -3% | 1 | i | i
Cc1ccc(C(=O)/C=C/c2cn(CC(O)CN3CCc4ccccc43)c3ccccc23)cc1 (configuration not stated) | x | x | x | x | i | u
COc1cc(/C=N/NC(N)=O)c(Br)cc1OCC(=O)Nc1ccccc1C | 13% | u | 0% | -3 | i | i
COc1ccc(OC)c(/C=C/c2ccc3ccccc3[n+]2C)c1 | x | x | x | x | i | u
OC(COC(c1ccc(Cl)cc1)c1ccc(Cl)cc1)CN1CCc2ccccc2C1 (configuration not stated) | u | 18µM* | -24% | 5 | i | i
COc1cc(Br)cc(C=Nc2cccc(C(F)(F)F)c2)c1O | -1% | 21µM* | 2% | 6 | i | u
Cc1ccc(C)c(Cn2c(=O)n(CCCCC(=O)NCc3ccccc3Cl)c(=O)c3ccccc32)c1 | x | x | x | x | i | i
COc1ccc(C(=O)Nc2ccc(S(=O)(=O)N(C)c3ccccc3)cc2)cc1 | 1% | 16% | -8% | -2 | u | i
COc1ccc(-c2csc(NC(=S)NC(=O)/C=C/c3ccccc3)n2)cc1Br | -4% | 19% | -3% | -7 | 12µM* | u
CSCCC(NC(=O)c1ccccc1)C(=O)NCC(C)(C)N1CCOCC1 (configuration not stated) | -2% | -10% | 4% | u | i | i
COc1ccc(-c2ccc3oc(-c4ccc(OC)cc4)c(C#CCO)c3c2)cc1 | 26µM* | u | 16% | -22 | i | i
Cc1c(O)nc(SC2CC(=O)N(c3cc(Cl)cc(Cl)c3)C2=O)[nH]c1=O (configuration not stated) | 0% | 1% | 2% | 5 | i | i
Cc1ccc2[nH]c(=O)c(CN(Cc3cccs3)Cc3nnnn3Cc3ccco3)cc2c1 | x | x | x | -25 | u | i
SMILES | SW480 rerep | MCF10A rerep | S-ASM inh | Giardia killer | KB-V1 cytotox | KB-3-1 tox
CCOc1ccc(-n2c(SC(C)C)nc3c(c2=O)SCC3)cc1 | 14% | 19% | -11% | 3 | 2.9µM* | i
O=C(CN1C(=O)/C(=C/c2ccccc2)SC1=S)N1CCN(CCc2ccccn2)CC1 | u | 5.8µM* | -14% | 5 | i | i
CCOC(=O)CN1C(c2ccc(O)cc2)Nc2ccc(Br)cc2C1c1ccccc1 (configuration not stated) | u | 18µM* | -17% | -6 | u | u
COc1cc2c(O)c3c(c(-c4ccc5c(c4)OCO5)c2cc1OC)C(=O)OC3 | 23µM* | u | 33% | -5 | 4.6µM* | 15µM*
O=C(N/N=C/c1ccco1)C1CC1(c1ccccc1)c1ccccc1 (configuration not stated) | -12% | 2% | -3% | u | 21µM* | i
Cc1ccc(OC(=O)c2cccc(S(=O)(=O)N3CCN(C)CC3)c2)c(Br)c1 | -4% | -1% | -8% | -6 | i | i
Cc1ccc(-c2noc(CCC(=O)NCCCN3CCN(c4ccc(F)cc4)CC3)n2)cc1 | u | 7% | 0% | 17 | 13µM* | u
Cc1ccccc1-c1nc(S(=O)(=O)c2ccccc2)c(NCCCN2CCOCC2)o1 | 5% | -3% | -6% | 0 | i | 23µM*
Cc1cc(C)c2oc(C(=O)Nc3sc4c(c3C(=O)NCc3ccco3)CCC4)cc(=O)c2c1 | x | x | x | x | u | i
N#C/C(=C\c1cn(CCOc2ccccc2)c2ccccc12)C(=O)NCC1CCCO1 (configuration not stated) | u | 19% | 14% | 21 | 6.5µM* | i
Fc1ccc(CSc2ncnc3scc(-c4ccccc4)c23)cc1 | 0% | 22% | -7% | 3 | 15µM* | i
NC(=S)N/N=C/c1ccc(C23CC4CC(CC(C4)C2)C3)cc1 | 7.3µM* | u | -1% | -5 | i | u
COc1ccc(C(=O)Nn2c(SCC(=O)c3ccc(Cl)cc3)nc3ccccc3c2=O)cc1 | -4% | 18% | -12% | -2 | 5.8µM* | i
Cc1ccccc1C(=O)NCCCCc1ccccc1 | -3% | 2% | 1% | 10 | i | i
C=CCn1c(=S)[nH]c2scc(-c3ccc(C)o3)c2c1=O | u | 16µM* | -2% | -15 | i | i
COc1ccccc1-c1cnc(C(O)c2ccccc2)[nH]1 (configuration not stated) | x | x | x | x | u | i
CCCCNC(=O)C1(C)CCCCN1Cc1ccc(-c2ccccc2)cc1 (configuration not stated) | x | x | x | x | i | i
CC(=O)c1ccc(NC(=O)Cn2ncc3c4ccccc4n(Cc4ccccc4)c3c2=O)cc1 | x | x | x | x | i | i
O=C(Nc1nc2ccccc2[nH]1)c1ccc(F)cc1 | u | 2% | 0% | u | u | u
COc1ccc(CC2(CO)CCN(S(=O)(=O)c3c(C)nn(C)c3Cl)CC2)cc1 | -32% | 3% | 2% | -19 | i | i
COc1ccc(NC(=O)C2CCN(S(=O)(=O)c3ccc4[nH]c(=O)ccc4c3)CC2)c(OC)c1 | x | x | x | x | i | i
Cc1ccc(NC(=O)Cn2c(=O)oc3cc(S(=O)(=O)N4CCCCC4)ccc32)c(Cl)c1 | x | x | x | x | i | i
COc1cc(OC)c(C(=O)OCC(=O)NC2CCCCCCC2)cc1OC | -4% | 2% | 1% | -11 | 8.2µM* | u

Bioassay records (PubChem)
